Among the data in PubChem BioAssay AID463173 (ICCB-Longwood Screening Facility, Harvard Medical School, 2010) are survival values, retold here.

Molecules are shown by their SMILES. In all, about 52,000 compounds went through this assay and about 4,300 (8.3%) were called active. Many of the other results were omitted from the sample, so actives are more common in it than they were. Values without a mark were called inactive. No stated cut-off is given here; in the data, active means survival mostly below about 52% (no sharp cut-off); inactive means mostly above about 56%.

This assay deals with DeltatarO mutant. Briefly: S. aureus survival, RN4220 and DeltatarO strains – OD600, teichoic acid synthesis inhibitors, primary screen (AID 463173). To be noted: S. aureus RN4220 wild type/DeltatarO growth, OD600, 18 h, stronger effect = lower value, concentration not given here.
Consider `O=S1(=O)CC2(N3CCOCC3)CCCCC21` (stereo unspecified), for which the survival is 84%.
With `Cc1ccc(NC(=O)N(Cc2ccc3c(c2)OCO3)C2CCN(Cc3ccccc3)CC2)cc1Cl` the figure was 128%; with `CCN(CC)C(=O)c1ccc(NC(=O)CCn2nc(-c3ccc(C)cc3)c3ccccc3c2=O)cc1`, 61%.
With `Cc1c(/C(CC(C)C)=N/O)c2ccccc2n1C` the figure was 79%; with `CN(C)C(=O)Oc1cccc2cccnc12`, 76%; with `CCOc1ccccc1NC(=O)c1cccn(Cc2ccccc2C)c1=O`, 70%.
With `Cc1ccc(C(C)C)c(OCC(=O)N2CCN(CCc3ccncc3)CC2)c1` the figure was 42% (active).
Turning to `N#CC(C#N)=Cc1sc2ccccc2c1Cl`, the survival is 93%.
Turning to `Cc1ccc(NC(=O)N(Cc2ccc3c(c2)OCO3)C2CCN(Cc3ccccc3)CC2)cc1F`, the survival was 87%.
With `COc1ccccc1NC(=O)N(Cc1ccc2c(c1)OCO2)C1CCN(Cc2ccccc2)CC1` the figure was 88%; with `Cc1cccc(NC(=O)Cn2cc(C(=O)c3ccccc3)c3ccccc32)c1`, 130%.
The same measure for `COc1cc(/C=C/c2nc3ccccc3c(=O)n2-c2ccc(Br)c(C)c2)ccc1O`: 71%.
With `Cc1nnc(NC(=O)c2cccn(Cc3ccccc3F)c2=O)s1` the figure was 94%.
Take `COc1cccc(NC(=O)Cn2cc(C(=O)c3ccccc3)c3ccccc32)c1`: the survival was 47%.
The same measure for `Cc1ccccc1-n1c(/C=C/c2c(C)[nH]c3ccccc23)nc2ccccc2c1=O`: 18% (active); for `Cc1ccc(-n2c(/C=C/c3ccc(Br)s3)nc3ccccc3c2=O)cc1`: 85%.
The same measure for `Cn1cc(/C=C/c2nc3ccccc3c(=O)n2-c2ccccc2)c2ccccc21`: 77%.
With `O=C(Nc1ccc2c(c1)OCCO2)c1cccn(Cc2cccc([N+](=O)[O-])c2)c1=O` the figure was 94%; with `O=C(COc1cc(Cl)ccc1Cl)Nc1ccc(Cl)cc1C(=O)c1ccccc1`, 69%.
As to `CC1CN2CCC3=C(CCCC3)C2(C)C1` (stereo unspecified), the survival is 77%.
The same measure for `Cc1ccc(-c2nn3c(=O)cc(CN4CCN(C(=O)COc5ccc(C)c(C)c5)CC4)nc3s2)cc1`: 81%.
With `CCOc1ccc2nc(NC(=O)c3cccn(Cc4ccccc4)c3=O)sc2c1` the figure was 94%.
The same measure for `CN1C2CCC1CC(OC(=O)C1(c3ccccc3)CCCC1)C2` (stereo unspecified): 116%.
For the molecule `Cc1ccc(-n2c(/C=C/c3cccc(C(F)(F)F)c3)nc3ccccc3c2=O)cc1`, the survival was 72%.
`O=C(COc1ccccc1Cl)N1CCN(CCc2ccncc2)CC1`: the survival is 95%.
The same measure for `COc1ccc(-n2c(/C=C\c3ccccc3F)nc3ccccc3c2=O)c(OC)c1`: 89%; for `O=C(Nc1ccc(F)c([N+](=O)[O-])c1)c1cccn(Cc2ccccc2)c1=O`: 115%.
The same measure for `O=C(Nc1ccc2c(c1)OCCO2)c1cccn(Cc2cccc(F)c2)c1=O`: 84%; for `Cc1cccc(-n2c(/C=C/c3cn(C)c4ccccc34)nc3ccccc3c2=O)c1`: 21% (active).
On to `CCOc1ccc(CN(CCc2ccc3c(c2)OCO3)Cc2cccc(OC)c2)cc1`, for which the survival is 44%.
Regarding `N#Cc1cc2c(nc1SCC(=O)Nc1ccc(Cl)c(C(F)(F)F)c1)C1CCN2CC1`, the survival was -1% (active).
With `CCc1ccccc1NC(=O)c1cccn(Cc2ccccc2F)c1=O` the figure was 47% (active); with `Cc1cc(OCC(=O)N2CCN(CCc3ccncc3)CC2)cc(C)c1Cl`, 57% (active).
With `Cc1ccc(Cn2cccc(C(=O)Nc3ccc4c(c3)OCO4)c2=O)cc1` the figure was 75%.
The same measure for `Cc1c(C(c2ccc(Br)cc2)c2c(O)c3ccccc3oc2=O)c(=O)n(-c2ccccc2)n1C` (stereo unspecified): 49% (active).
Regarding `O=c1c2ccccc2nc(/C=C/c2ccccc2F)n1-c1cccc(O)c1`, the survival was 2% (active).
As for `CC1CC(=O)C2CCCCC2N1` (stereo unspecified), the survival was 84%.
With `O=C1CC(=O)N(c2ccccc2)C(=O)N1c1ccccc1` the figure was 90%.
`CCCCc1nc2ccccc2c(=O)n1-c1cccc(OC)c1`: the survival is 119%.
The same measure for `CCOc1ccc2nc(NC(=O)c3cccn(Cc4ccccc4Cl)c3=O)sc2c1`: 87%; for `CCC(C)c1c(O)[nH]c(=S)[nH]c1=O` (stereo unspecified): 82%; for `COc1ccc(OC)c(C(c2c(O)c3ccccc3oc2=O)c2c(C)n(C)n(-c3ccccc3)c2=O)c1` (stereo unspecified): 56%.
The same measure for `CCC(C)N1CCN(Cc2cc(OC)c(OC)cc2OC)CC1` (stereo unspecified): 108%; for `CC(C)c1ccc(OCC(=O)N2CCN(CCc3ccccn3)CC2)cc1`: 66%.
Turning to `COC(=O)c1ccccc1NC(=O)c1cccn(Cc2cccc(Cl)c2)c1=O`, the survival was 73%.
With `Cc1ccc(Cl)cc1NC(=O)N(Cc1ccc2c(c1)OCO2)C1CCN(Cc2ccccc2)CC1` the figure was 55%.
With `Nc1c(C(=O)Nc2ccc(Br)cc2F)sc2nc3c(cc12)N1CCC3CC1` the figure was 132%; with `CCCCn1c(=O)c(C(=O)NC)c(O)c2ccccc21`, 99%.
With `Cc1ccccc1-n1c(/C=C/c2ccc(O)cc2)nc2ccccc2c1=O` the figure was 35% (active); with `CCc1ccc(-n2nc(C)c3c2NC(=O)CSC3c2ccccc2C)cc1` (stereo unspecified), 57%; with `CCN1CCN(Cc2nnnn2C(C)(C)C)CC1`, 100%.
For `Cc1ccc(-n2nc(C)c3c2NC(=O)CSC3c2ccc(O)cc2)cc1Cl` (stereo unspecified), the survival was 73%.
With `Cc1ccc(C(C)(C)C)c(OCC(=O)Nc2ccc(Cl)cc2C(=O)c2ccccc2)c1` the figure was 66%; with `O=C(Nc1ccc(Br)cc1C(=O)c1ccccc1)c1ccccc1`, -1% (active).
The same measure for `Cc1c(C(c2ccc(F)cc2)c2c(O)c3ccccc3oc2=O)c(=O)n(-c2ccccc2)n1C` (stereo unspecified): 89%; for `CN(C)c1ccc(NC(=O)c2sc3nc4c(cc3c2N)N2CCC4CC2)cc1`: 146%.
With `CCc1ccc(NC(=O)c2cccn(Cc3cccc([N+](=O)[O-])c3)c2=O)cc1` the figure was 89%; with `O=C(Cn1cc(C(=O)c2ccccc2)c2ccccc21)Nc1ccc(Br)cc1`, 48%; with `CN1CCN(Cc2cn3ccccc3n2)CC1`, 104%.
Regarding `Cc1cc(C)cc(OCC(=O)Nc2ccc(Cl)cc2C(=O)c2ccccc2)c1`, the survival was 82%.
With `CCN(CC)C(=O)c1ccc(NC(=O)Cn2nc(-c3ccc(C)cc3)c3ccccc3c2=O)cc1` the figure was 50%; with `O=S1(=O)N(Cc2ccccc2)CCCN1Cc1ccc(F)cc1Cl`, 87%.
With `CCOc1ccccc1CN(CCc1ccc2c(c1)OCO2)Cc1ccc(CC)cc1` the figure was 111%.
In the case of `Cc1ccc(Cn2cccc(C(=O)Nc3nc4ccc(C)cc4s3)c2=O)cc1`, the survival was 117%.
For the molecule `CC(C)Cc1nc2cccnc2n1C1CCNCC1`, the survival was 120%.
With `COc1ccccc1CN1CCN(C(=O)COc2cccc(C)c2)CC1` the figure was 162%; with `Cc1cccc(-n2c(/C=C/c3c[nH]c4ccccc34)nc3ccccc3c2=O)c1`, 26% (active); with `CCCC12CN3CC(CCC)(CN(C1)C3c1ccccn1)C2=O` (stereo unspecified), 84%.
With `Cc1cccc(-n2c(/C=C/c3ccccc3O)nc3ccccc3c2=O)c1` the figure was 0% (active); with `Cc1cccc(Cn2cccc(C(=O)Nc3nc4ccccc4s3)c2=O)c1`, 122%; with `CC1(C)CC(NC(=O)CN2CCCC2=O)CC(C)(C)N1`, 79%.
The same measure for `CCSc1nnc(NC(=O)c2cccn(Cc3ccc(Cl)cc3)c2=O)s1`: 73%; for `Nc1c(C(=O)Nc2ccc(Cl)c(C(F)(F)F)c2)sc2nc3c(cc12)N1CCC3CC1`: 4% (active); for `Cc1cc(N)n(C2CCN(C)CC2)n1`: 94%.
Turning to `Cc1cccc(-n2nc(C)c3c2NC(=O)CSC3c2ccccc2Cl)c1` (stereo unspecified), the survival was 43% (active).
Consider `Cc1ccccc1-c1nc(CN2C(=O)CN=C(c3ccccc3)c3ccccc32)c(C)o1`, for which the survival is -1% (active).
With `O=C(COc1ccccc1[N+](=O)[O-])N1CCN(CCc2ccncc2)CC1` the figure was 90%.
The same measure for `COc1ccc(C(C(=O)NC2CCCCC2)N(CCN2CCOCC2)C(=O)Cc2c[nH]c3ccccc23)cc1OC` (stereo unspecified): 59%; for `COc1cccc(-n2c(/C=C\c3ccc(Cl)cc3)nc3ccccc3c2=O)c1`: 30% (active).
On to `CC(=O)OC1(c2ccccc2)CCN(C)C2CCCCC21` (stereo unspecified), for which the survival is 91%.
With `O=C(Nc1ccc(Cl)cc1C(=O)c1ccccc1)c1cc(Cl)cc(Cl)c1` the figure was 150%; with `COc1ccc(/C=C/c2nc3ccccc3c(=O)n2-c2ccc(C)cc2)cc1O`, 85%.
With `Cc1ccc(NC(=O)Cn2cc(C(=O)c3ccccc3)c3ccccc32)cc1` the figure was 122%; with `O=C(CCc1nc(C2=CCN(Cc3cccc(Cl)c3)CC2)no1)Nc1ccccc1F`, 81%.
Consider `CN1CCN(C(=O)COc2cccc3ccccc23)CC1`, for which the survival was 98%.
For `Cc1ccc(-n2c(/C=C/c3cc(Br)cs3)nc3ccccc3c2=O)cc1`, the survival is 74%.
Consider `O=C(Nc1ccc(Br)cc1C(=O)c1ccccc1Cl)c1ccc(Br)cc1`, for which the survival was 144%.
The same measure for `O=c1c2ccccc2[nH]c(=S)n1-c1ccccc1`: 90%.
On to `COc1cc(OC)cc(C(=O)Nc2ccc(Cl)cc2C(=O)c2ccccc2Cl)c1`, for which the survival was 171%.
The same measure for `O=c1c2ccccc2nc(/C=C/c2ccccc2)n1-c1ccccc1F`: 69%.
As to `CCCSc1nc2ccccc2c(=O)n1-c1ccccc1OC`, the survival was -2% (active).
The same measure for `CSc1nc2ccccc2c(=O)n1-c1ccccc1C`: 95%; for `COc1cccc(-n2c(/C=C/c3ccccc3O)nc3ccccc3c2=O)c1`: 4% (active); for `Cc1cc(C=C(C#N)C#N)c(C)n1C1CCCC1`: 64%.
The same measure for `Cc1ccc(-n2c(/C=C/c3cccc4ccccc34)nc3ccccc3c2=O)cc1`: 77%; for `COc1ccc(-c2nc(CN3C(=O)CN=C(c4ccccc4Cl)c4cc(Cl)ccc43)c(C)o2)cc1OC`: 63%.
